According to PubChem BioAssay AID1159580 (chemical genetic matrix, 2015):
Several values for one entry are separate records, joined by “and”; a condition that tells them apart may be missing. Equal values may be shown once. The whole screen tested about 5,500 compounds, of which about 2,000 (36%) were called active. Roughly 18% stayed inconclusive and do not appear here. Rule as the data show it: active = normalized growth mostly below about 0.91 (no sharp cut-off); inconclusive = no clear call, values can overlap the other calls; inactive = mostly above about 0.92. The list shows a part of the results. Where a structure was tested more than once in an assay, its records may differ in their call.

Assay: chemical genetic growth profiling, strain panel (AID 1159580);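 also: tested at 20 µM; growth read once vehicle control cultures reached saturation at 30 °C; 1 = growth at the plate median or of vehicle wells; lower values mean less growth of the strain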
Conditions: S. cerevisiae deletion strains, growth OD

Measured: normalized growth

Cc1ccc(Cl)c(Nc2ccccc2C(=O)O)c1Cl
0.879 (active) and 0.942 (inactive): locus YDR150W, strain NUM1, stronger effect = lower value
0.664 (active) and 0.986 (inactive): locus YJL095W, strain BCK1, stronger effect = lower value
active: locus YAL026C, strain drs2, stronger effect = lower value 0.787 | locus YAL030W, strain snc1, stronger effect = lower value 0.876 | locus YBL061C, strain skt5, stronger effect = lower value 0.884 | locus YBR009C, strain hhf1, stronger effect = lower value 0.856 | locus YBR023C, strain chs3, stronger effect = lower value 0.852 | locus YBR171W, strain sec66, stronger effect = lower value 0.817 | locus YBR229C, strain ROT2, stronger effect = lower value 0.884 | locus YBR231C, strain swc5, stronger effect = lower value 0.885 | locus YBR279W, strain paf1, stronger effect = lower value 0.867 | locus YCL011C, strain gbp2, stronger effect = lower value 0.852 | locus YCL016C, strain dcc1, stronger effect = lower value 0.818 | locus YCL029C, strain bik1, stronger effect = lower value 0.887 | locus YCL061C, strain MRC1, stronger effect = lower value 0.891 | locus YCL069W, strain vba3, stronger effect = lower value 0.866 | locus YCR088W, strain abp1, stronger effect = lower value 0.876 | locus YDL005C, strain med2, stronger effect = lower value 0.895 | locus YDL040C, strain nat1, stronger effect = lower value 0.894 | locus YDL192W, strain arf1, stronger effect = lower value 0.824 | locus YDR001C, strain nth1, stronger effect = lower value 0.871 | locus YDR101C, strain arx1, stronger effect = lower value 0.906 | locus YDR137W, strain rgp1, stronger effect = lower value 0.455 | locus YDR159W, strain sac3, stronger effect = lower value 0.766 | locus YDR162C, strain NBP2, stronger effect = lower value 0.794 | locus YDR297W, strain sur2, stronger effect = lower value 0.908 | locus YDR318W, strain mcm21, stronger effect = lower value 0.83 | locus YDR334W, strain swr1, stronger effect = lower value 0.879 | locus YDR335W, strain msn5, stronger effect = lower value 0.896 | locus YDR388W, stronger effect = lower value 0.87 | locus YDR392W, strain spt3, stronger effect = lower value 0.188 | locus YDR502C, strain sam2, stronger effect = lower value 0.835 | locus YEL003W, strain gim4, stronger effect = lower value 0.904 | locus YEL037C, strain rad23, stronger effect = lower value 0.901 | locus YEL061C, strain CIN8 (second series), stronger effect = lower value 0.885 | locus YEL061C, strain CIN8, stronger effect = lower value 0.888 | locus YER015W, strain faa2, stronger effect = lower value 0.926 | locus YER016W, strain bim1, stronger effect = lower value 0.91 | locus YER110C, stronger effect = lower value 0.866 | locus YER111C, strain swi4, stronger effect = lower value 0.876 | locus YER155C, strain BEM2 (second series), stronger effect = lower value 0.644 | locus YER155C, strain BEM2, stronger effect = lower value 0.839 | locus YGL086W, strain mad1, stronger effect = lower value 0.905 | locus YGL167C, strain pmr1, stronger effect = lower value 0.829 | locus YGL173C, strain kem1, stronger effect = lower value 0.85 | locus YGL227W, strain vid30, stronger effect = lower value 0.906 | locus YGL253W, strain hxk2, stronger effect = lower value 0.81 | locus YGR135W, strain pre9, stronger effect = lower value 0.795 | locus YHR013C, strain ard1, stronger effect = lower value 0.793 | locus YHR027C, strain rpn1, stronger effect = lower value 0.903 | locus YHR079C, strain IRE1 (second series), stronger effect = lower value 0.876 | locus YHR094C, strain hxt1, stronger effect = lower value 0.869 | locus YHR129C, strain ARP1, stronger effect = lower value 0.91 | locus YHR142W, strain chs7, stronger effect = lower value 0.737 | locus YHR200W, strain rpn10, stronger effect = lower value 0.882 | locus YIR030C, strain dcg1, stronger effect = lower value 0.868 | locus YJL092W, strain hpr5, stronger effect = lower value 0.872 | locus YJL095W, strain BCK1 (second series), stronger effect = lower value 0.822 | locus YJL129C, strain trk1, stronger effect = lower value 0.644 | locus YJL134W, strain LCB3, stronger effect = lower value 0.906 | locus YJL154C, strain vps35, stronger effect = lower value 0.891 | locus YJL164C, strain tpk1, stronger effect = lower value 0.866 | locus YJL166W, strain qcr8, stronger effect = lower value 0.864 | locus YJL168C, strain set2, stronger effect = lower value 0.892 | locus YJL187C, strain SWE1, stronger effect = lower value 0.891
inactive: locus YAL013W, strain DEP1, stronger effect = lower value 0.938 | locus YAL021C, strain ccr4, stronger effect = lower value 0.917 | locus YAL040C, strain CLN3, stronger effect = lower value 0.916 | locus YBR021W, strain FUR4, stronger effect = lower value 0.954 | locus YCL061C, strain MRC1 (second series), stronger effect = lower value 0.965 | locus YDL035C, strain GPR1, stronger effect = lower value 0.939 | locus YDL074C, strain BRE1, stronger effect = lower value 0.799 | locus YDL101C, strain DUN1, stronger effect = lower value 0.957 | locus YDL185W, strain tfp1, stronger effect = lower value 0.953 | locus YDR069C, strain doa4, stronger effect = lower value 0.928 | locus YDR195W, strain ref2 1.11 | locus YDR363W, strain ESC2, stronger effect = lower value 0.985 | locus YER002W, strain NOP16, stronger effect = lower value 0.926 | locus YER167W, strain BCK2, stronger effect = lower value 0.905 | locus YFR010W, strain ubp6, stronger effect = lower value 0.931 | locus YGL078C, strain dbp3, stronger effect = lower value 0.969 | locus YGL240W, strain doc1, stronger effect = lower value 0.91 | locus YGL248W, strain PDE1, stronger effect = lower value 0.899 | locus YGR078C, strain PAC10, stronger effect = lower value 0.926 | locus YGR229C, strain SMI1, stronger effect = lower value 0.841 | locus YGR252W, strain gcn5, stronger effect = lower value 0.834 | locus YHR079C, strain IRE1, stronger effect = lower value 1.03 | locus YIL066C, strain RNR3, stronger effect = lower value 0.881 | locus YIL073C, strain SPO22, stronger effect = lower value 0.735 | locus YIL125W, strain kgd1, stronger effect = lower value 0.981 | locus YJL115W, strain asf1, stronger effect = lower value 0.934 | locus YJL187C, strain SWE1 (second series), stronger effect = lower value 0.897 | locus YJR043C, strain POL32, stronger effect = lower value 0.956
0.901 (active) and 0.983 (inactive): locus YHR030C, strain SLT2, stronger effect = lower value
